Results with a measured potency or affinity are listed apart. Activity calls are given as the source filed them.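 Rule for the calls: active = compounds that lower nitrite signal with fitted half-max concentration up to ten times top dose; inconclusive = flat curves showing 30 to 70% inhibition, or poor fits; inactive = the rest.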
Experiment: inhibitors of cytokine-induced nitrite release, dose response, cell-based, Griess absorbance, INS-1E, dry powder (AID 488866)
Settings: INS-1E cytokine-induced nitrite, 48 h; series mostly up to 19.5 µM

SMILES	outcome
Cc1ccc(S(=O)(=O)N(C)C[C@@H]2Oc3c(NC(=O)Nc4ccc(F)cc4)cccc3C(=O)N([C@H](C)CO)C[C@H]2C)cc1	inactive
C[C@@H]1CN([C@@H](C)CO)C(=O)c2cccc(NC(=O)Nc3cccc4ccccc34)c2O[C@H]1CN(C)S(=O)(=O)Cc1ccc(F)cc1	inactive
C[C@@H]1CN([C@@H](C)CO)C(=O)c2cccc(NC(=O)Nc3cccc4ccccc34)c2O[C@H]1CN(C)S(=O)(=O)c1ccccc1F	inactive
COc1ccc(S(=O)(=O)N(C)C[C@@H]2Oc3c(NC(=O)Nc4cccc5c4CCCC5)cccc3C(=O)N([C@@H](C)CO)C[C@H]2C)cc1	inactive
COc1ccc(S(=O)(=O)N(C)C[C@@H]2Oc3c(NC(=O)Nc4cccc5ccccc45)cccc3C(=O)N([C@@H](C)CO)C[C@H]2C)cc1	inactive
COc1ccc(S(=O)(=O)N(C)C[C@@H]2Oc3c(NC(=O)Nc4cccc5c4CC(C)(C)O5)cccc3C(=O)N([C@@H](C)CO)C[C@H]2C)cc1	inactive
Cc1ccc(S(=O)(=O)N(C)C[C@@H]2Oc3c(NC(=O)Nc4ccc(F)cc4)cccc3C(=O)N([C@@H](C)CO)C[C@H]2C)cc1	inactive
COc1ccccc1S(=O)(=O)N(C)C[C@@H]1Oc2c(NC(=O)Nc3cccc4ccccc34)cccc2C(=O)N([C@@H](C)CO)C[C@H]1C	inactive
C[C@@H]1CN([C@@H](C)CO)C(=O)c2cccc(NC(=O)Nc3cccc4ccccc34)c2O[C@H]1CN(C)S(=O)(=O)c1ccc2c(c1)OCCO2	inactive
C[C@@H]1CN([C@@H](C)CO)C(=O)c2cccc(NC(=O)Nc3cccc4ccccc34)c2O[C@H]1CN(C)S(=O)(=O)c1ccc(F)cc1	inactive
COc1ccc(S(=O)(=O)N(C)C[C@@H]2Oc3c(NC(=O)Nc4cccc5c4NSN5)cccc3C(=O)N([C@@H](C)CO)C[C@H]2C)cc1	inactive
COc1cccc(S(=O)(=O)N(C)C[C@@H]2Oc3c(NC(=O)Nc4cccc5ccccc45)cccc3C(=O)N([C@@H](C)CO)C[C@H]2C)c1	inactive
C[C@@H]1CN([C@@H](C)CO)C(=O)c2cccc(NC(=O)Nc3ccc(F)cc3)c2O[C@H]1CN(C)S(=O)(=O)c1ccc(Cl)cc1	inactive
Cc1ccc(S(=O)(=O)N(C)C[C@@H]2Oc3c(NC(=O)Nc4cccc5ccccc45)cccc3C(=O)N([C@@H](C)CO)C[C@H]2C)cc1	inactive
C[C@@H]1CN([C@@H](C)CO)C(=O)c2cccc(NC(=O)Nc3ccc(F)cc3)c2O[C@H]1CN(C)S(=O)(=O)c1ccc(F)cc1	inactive
COc1ccc(S(=O)(=O)N(C)C[C@@H]2Oc3c(NC(=O)Nc4cccc5c4ccn5C)cccc3C(=O)N([C@@H](C)CO)C[C@H]2C)cc1	inactive
C[C@@H]1CN([C@@H](C)CO)C(=O)c2cccc(NC(=O)Nc3cccc4ccccc34)c2O[C@H]1CN(C)S(=O)(=O)c1ccc(Oc2ccccc2)cc1	inactive
COc1ccc(S(=O)(=O)N(C)C[C@@H]2Oc3c(NC(=O)Nc4cc(F)ccc4F)cccc3C(=O)N([C@@H](C)CO)C[C@H]2C)cc1	inactive
COc1ccc(S(=O)(=O)N(C)C[C@@H]2Oc3ccc(NC(=O)Nc4cccc5ccccc45)cc3C(=O)N([C@@H](C)CO)C[C@H]2C)cc1	inactive
COc1ccc(S(=O)(=O)N(C)C[C@@H]2Oc3c(NC(=O)Nc4ccc5c(c4)OCCO5)cccc3C(=O)N([C@@H](C)CO)C[C@H]2C)cc1	inactive
C[C@@H]1CN([C@@H](C)CO)C(=O)c2cccc(NC(=O)Nc3cccc4ccccc34)c2O[C@H]1CN(C)S(=O)(=O)c1ccc2c(c1)CCC(=O)N2	inactive
COc1ccc(S(=O)(=O)N(C)C[C@@H]2Oc3c(NC(=O)c4cccc5ccccc45)cccc3C(=O)N([C@@H](C)CO)C[C@H]2C)cc1	inactive
COc1ccc(S(=O)(=O)N(C)C[C@@H]2Oc3c(NC(=O)Nc4cccc5ccccc45)cccc3C(=O)N([C@@H](C)CO)C[C@H]2C)cc1F	inactive
COc1ccc(S(=O)(=O)N(C)C[C@@H]2Oc3c(NC(=O)Nc4cccc(-c5ncccn5)c4)cccc3C(=O)N([C@@H](C)CO)C[C@H]2C)cc1	inactive
COc1ccc(S(=O)(=O)N(C)C[C@@H]2Oc3c(NC(=O)Nc4ccc5occc5c4)cccc3C(=O)N([C@@H](C)CO)C[C@H]2C)cc1	inactive
COc1ccc(S(=O)(=O)N(C)C[C@@H]2Oc3c(NC(=O)Nc4cc(F)cc5c4OCOC5)cccc3C(=O)N([C@@H](C)CO)C[C@H]2C)cc1	inactive
